Data as given in PubChem BioAssay AID588342 (National Center for Advancing Translational Sciences (NCATS), 2011).
Out of some 360,000 compounds screened, about 25,000 (6.9%) were called active. Another 9% or so got no clear call; they are omitted. Calls come from the whole dose curve; as a rule, active = well fitted inhibition curve with a large enough effect; inconclusive = small, poorly fitted or top-dose-only effect; inactive = flat fitted curve, though single readings scatter. Many of the other results were omitted from the sample, so actives are more common in it than they were.

Each compound was assayed against Luciferin 4-monooxygenase (Photinus pyralis) (UniProt P08659) (assay: qHTS profiling assay for firefly luciferase inhibitor/activator using purifed enzyme and Km concentrations of substrates (counterscreen for miR-21 project)). Conditions: purified FLuc, luminescence inhibition; series mostly up to 57.5 µM; activity change, negative = inhibition: at the top concentration.
Luciferin 4-monooxygenase (Photinus pyralis), sequence (P08659 whole entry, looked up): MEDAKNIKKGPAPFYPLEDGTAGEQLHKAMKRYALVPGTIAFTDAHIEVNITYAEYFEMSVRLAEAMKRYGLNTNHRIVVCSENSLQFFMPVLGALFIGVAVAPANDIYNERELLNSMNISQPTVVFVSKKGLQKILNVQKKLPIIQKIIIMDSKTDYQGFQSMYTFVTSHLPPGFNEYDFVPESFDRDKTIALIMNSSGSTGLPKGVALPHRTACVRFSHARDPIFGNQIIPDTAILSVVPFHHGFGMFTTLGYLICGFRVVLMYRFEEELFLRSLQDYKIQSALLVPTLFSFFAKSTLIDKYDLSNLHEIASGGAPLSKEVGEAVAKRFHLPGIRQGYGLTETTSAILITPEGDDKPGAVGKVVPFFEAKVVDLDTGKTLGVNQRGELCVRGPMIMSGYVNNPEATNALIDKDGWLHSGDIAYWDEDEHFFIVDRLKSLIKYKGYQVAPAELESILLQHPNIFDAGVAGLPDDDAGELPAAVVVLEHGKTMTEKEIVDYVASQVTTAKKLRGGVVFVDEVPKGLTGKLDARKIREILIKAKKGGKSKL
Method in brief: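 Purified P. pyralis luciferase (10nM final) with 10uM D-luciferin and 10uM ATP (Km levels) in 50mM Tris acetate pH 7.5, 10mM Mg acetate, 0.01% Tween-20, 0.05% BSA; qHTS 6-point titration, ~60 µM downward; luminescence read.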
Note: nearly all actives have a fitted effect of over 55% in size.
Potency is the fitted concentration of half-maximal effect.
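Throughout, for activity change, negative = inhibition: plate controls were vehicle for no effect and reference inhibitor for full effect.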

SMILES | activity change, negative = inhibition | Potency
COc1cccc(NC(=O)c2csnn2)c1 | -19.5% (inactive) | 
CCn1ccnc1CN(C)C(=O)c1cc(COc2ccc(-n3cncn3)cc2)on1 | 0.919% (inactive) | 
Cc1cc2c(C)nc(N/N=C/c3ccccc3)nc2o1 |  | 9.53 µM (active)
COC1=C/C(=C/c2c(N)n3nc(CC(=O)N4CCOCC4)sc3nc2=O)C=CC1=O | -7.53% (inactive) | 
COc1ccc(C(=O)Nc2nc(-c3ccc(OC)cc3)c(-c3ccc([N+](=O)[O-])cc3)s2)cc1 | 0.4% (inactive) | 
COc1cc(/C=C2/C(=O)ON=C2C)ccc1OCc1ccccc1F |  | 6.75 µM (active)
Cc1ccc(C(=O)NCCNC(=O)c2cnccn2)cc1 | -0.972% (inactive) | 
COc1ccccc1CNC(=O)c1ccc(NC(=O)N2CC(C)Sc3ccccc32)cc1 (configuration not stated) | -13.1% (inactive) | 
CCN1C(=O)c2ccccc2S(=O)c2ccc(C(=O)NCc3ccc(F)cc3)cc21 (configuration not stated) | 1.08% (inactive) | 
C/C(=N\NC(=O)c1ccoc1C)c1ccccc1O |  | 15.1 µM (active)
Cc1ccc2nc(CN3CCN(S(=O)(=O)c4ccc(C)c(C)c4)CC3)oc2c1 | -1.02% (inactive) | 
COC(=O)c1c(NC(=O)c2ccc(Cl)c(Cl)c2)sc2c1CCCC2 | 1.82% (inactive) | 
CCOc1ccc(NC(=S)N2CCCCCC2)cc1 | -7.6% (inactive) | 
O=[N+]([O-])c1ccc2nc(-c3ccccn3)[nH]c2c1 |  | 12 µM (active)
CCN(CC)S(=O)(=O)c1ccc2c(c1)N(CC(=O)NCC(C)c1ccccc1)C(=O)CO2 (configuration not stated) | -3.19% (inactive) | 
CCC(=O)NC(Nc1cc(C)ccn1)(C(F)(F)F)C(F)(F)F | 0.488% (inactive) | 
O=C(CN1CCSc2ccccc21)N1CCN(c2ccccc2)CC1 | -5.65% (inactive) | 
O=C(NC(=S)NC1CCCCC1)c1ccc(Cl)cc1 | -18.8% (inactive) | 
Cc1cccc(C(=O)c2cccc(C)c2)c1 | -15.9% (inactive) | 
COc1ccc(NC(=O)C2C3CCC(O3)C2C(=O)O)cc1OC (configuration not stated) | 3.96% (inactive) | 
CCOc1ccc(OCc2cccc(C(=O)N(CC)CC)c2)cc1 |  | 1.2 µM (active)
COC(=O)C1=C(C)N(c2ccc(Br)cc2)C(=O)/C1=C\c1ccco1 | -2.45% (inactive) | 
COc1ccc(NC(=O)CS(=O)(=O)c2ccccc2)cc1 | -2.89% (inactive) | 
CCCCCCn1nnc2sc(-c3ccccc3)cc2c1=O | -2.55% (inactive) | 
CN1C(=O)c2ccccc2Sc2ccc(NC(=O)Cc3ccc(Cl)cc3)cc21 | -4.82% (inactive) | 
CC[n+]1c(C)n(-c2ccccc2)c2ccc(NC(C)=O)cc21 | 5.93% (inactive) | 

SMILES | activity change, negative = inhibition | Potency
COC(=O)c1cc(NC(=O)C2C3C=CC(C3)C2C(=O)O)cc(C(=O)OC)c1 (configuration not stated) | 2.36% (inactive) | 
CCOc1ccc(N(CC)S(=O)(=O)N2CCCC(C(=O)NCc3ccc(SC)cc3)C2)cc1 (configuration not stated) | -13.4% (inactive) | 
COc1ccccc1CNC(=O)C1CCN(S(C)(=O)=O)CC1 | 2.3% (inactive) | 
COc1ccc(C(=O)Nc2ccc(N3CCC(C)CC3)cc2)cc1Br | -1.07% (inactive) | 
Cc1ccc(N(C)C(=O)C2CCN(S(=O)(=O)c3ccc4c(c3)CCCN4C(=O)C3CCC3)CC2)cc1 | -2.8% (inactive) | 
CCOC(=O)C1CCCN(Cc2nc(N)nc(Nc3ccc(C)cc3)n2)C1 (configuration not stated) | 2.54% (inactive) | 
COc1cccc(/C=C/c2ccc3ccccc3n2)c1OC(C)=O |  | 5.36 µM (active)
CCCCOc1ccc(NC(=O)c2cc3c(n(-c4ccc(Cl)cc4)c2=O)CCCC3=O)cc1 | -1.22% (inactive) | 
Cc1cnc(NC(=O)C2CCCC2)s1 | -1.27% (inactive) | 
CCOc1ccc(-n2c(C)nc3c(cnn3-c3ccc(C)cc3)c2=O)cc1 | 6.57% (inactive) | 
O=C(CCN1c2ccccc2Sc2ccccc21)Nc1ccccc1 | -1.69% (inactive) | 
Cc1ccc(Cl)cc1NC(=O)Cc1ccc(-n2c(C)nc3cccnc32)cc1 | -0.863% (inactive) | 
Oc1ccc(-c2cccc(-c3ccc(O)cc3)c2)cc1 |  | 16.9 µM (active)
O=C(Nc1ccccc1)c1ccc2c(c1)OCO2 |  | 12 µM (active)
COc1ccccc1-c1cc2nc(C)c(CCC(=O)O)c(C)n2n1 |  | 15.1 µM (active)
O=C(Nc1nnc(C2CC2)s1)c1ccccn1 |  | 10.7 µM (active)
COc1ccc2c(c1OC)C(=O)OC2Nc1nc(-c2ccccc2)cs1 (configuration not stated) | 0.505% (inactive) | 
O=C(CSc1nc2ccccc2nc1Cc1ccccc1)N1CCCCC1 | -17.9% (inactive) | 
CC(=O)Oc1cccc(C(=O)Nc2ccccc2NC(=O)c2cccc(OC(C)=O)c2)c1 | -0.563% (inactive) | 
O=C(O)c1ccc(N=NN2CCOCC2)cc1 | 1.54% (inactive) | 
Cc1ccc2c(c1)c1ncnc(N3CCc4ccccc4C3)c1n2C |  | 13.5 µM (active)
O=C(CC1SC(=Nc2ccccc2)N(Cc2ccccn2)C1=O)Nc1cccc(Cl)c1 (configuration not stated) | -19.3% (inactive) | 
CCC1SC(CC)C(=O)N(CC(=O)NC2CCCCC2)C1=O (configuration not stated) | 5.3% (inactive) | 
CN1C(=O)c2cccc3c(N)ccc(c23)C1=O | -5.13% (inactive) | 
Cc1nc2cc(NC(=O)NC3CC3)ccc2n1C | -15% (inactive) | 
Cc1ccccc1CN1CCC(CNC(=O)c2c(C)oc3ncnc(N4CCCCC4)c23)CC1 | -3.54% (inactive) | 
